Reference: PubChem BioAssay AID743484 (Broad Institute, 2014)
Results with a measured potency or affinity are listed apart. Active and inactive are the calls of the source.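 Rule for the calls: active = cell-killing compounds whose fitted half-effect concentration is at most twice their highest valid dose; inconclusive = flat curve with 30 to 70% signal loss, or poor fit; inactive = the rest.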

test: A549 lung cell viability reduction – CellTiter-Glo luminescence, cherry-pick, cytotoxicity control, dose response (AID 743484); details: CellTiter-Glo ATP luminescence, 72 h; series mostly up to 26 µM; activity change, negative = cytotoxicity: at the top concentration

| Structure (SMILES) | activity change, negative = cytotoxicity |
| --- | --- |
| CCOC(=O)c1c(NC(=O)Cc2cccs2)sc(C)c1C | 12 unspecified (inactive) |
| Cc1cc(C)c(OCCNC(=O)c2ccccc2Sc2ccccc2C#N)c(C)c1 | -7.36 unspecified (inactive) |
| COc1ccc(Nc2oc(-c3ccco3)nc2S(=O)(=O)c2ccc(F)cc2)cc1 | 9.83 unspecified (inactive) |
| Cc1c(C(=O)O)sc2nc(CSc3ncc(C(F)(F)F)cc3Cl)[nH]c(=O)c12 | 10.5 unspecified (inactive) |
| COc1ccc(Cn2c(-c3ccc(Cl)cc3)c[n+]3ccccc23)cc1 | -1.67 unspecified (inactive) |
| Cc1noc(C)c1NC(=O)Nc1ccc2c(c1)C(=O)N([C@H](C)CO)C[C@@H](C)[C@@H](CN(C)C(=O)Nc1ccc3c(c1)OCO3)OCCCC[C@@H](C)O2 | 6.85 unspecified (inactive) |
| Cc1ccc(S(=O)(=O)N2CC[C@H]3[C@H](CO)Nc4ccc(Br)cc4[C@H]32)cc1 | -0.943 unspecified (inactive) |
| COc1ccc(-n2cc(-c3ccccc3)c3c(N4CCOCC4)ncnc32)cc1 | 19.9 unspecified (inactive) |
| COc1ccc2[nH]c3c(=O)n(CCCCC(=O)NCCC(C)C)c(=S)[nH]c3c2c1 | 32.3 unspecified (inactive) |
| COC(=O)c1c(NC(=O)CCC(=O)O)sc(Cc2ccccc2)c1C | 4.37 unspecified (inactive) |
| Cc1[nH]c(=S)sc1Cc1ccc(Cl)c(Cl)c1 | 19.8 unspecified (inactive) |
| CCOc1ccccc1NC(=O)c1ccc2ccccc2c1 | 6.53 unspecified (inactive) |
| CC[C@H]1OC(=O)[C@H](C)[C@@H](O[C@H]2C[C@@](C)(OC)[C@@H](O)[C@H](C)O2)[C@H](C)[C@@H](O[C@@H]2O[C@H](C)C[C@H](N(C)C)[C@H]2O)[C@](C)(O)C[C@@H](C)[C@@H]2N[C@@H](COCCOC)O[C@H]([C@H]2C)[C@]1(C)O | -8.75 unspecified (inactive) |
| O=C(O)c1cc([N+](=O)[O-])ccc1NCc1ccccc1 | 10.3 unspecified (inactive) |
